Most compounds without a hit are left out; they make up all but 3.2% or so of the library.
CHT allo act = allosteric activators of human choline transporter CHT | CHT-expressing cells, membrane potential dye, choline EC20; active compounds read high; LV-AA mutant CHT in HEK293 cells | B-score at 10 µM | actives 0.49% (n = 310,000);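 active = initial fluorescence not abnormally high and integrated response B-score, plate-corrected, over 3 SD above library mean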
Rce1 inhib = yeast Ras-converting enzyme inhibition; Q03530; yeast membranes, quenched prenylated peptide cleavage fluorescence; calls only; actives 0.27% (n = 290,000);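 active = fall in fluorescence gain of 50% or more versus controls, with final raw signal at or below 3038400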
Kir21 block = inhibitors of mouse Kir2.1 inward-rectifier potassium channel | P35561 | HEK293-Kir2.1, FluxOR thallium flux fluorescence; active compounds read low | B-score at 10 µM | actives 0.85% (n = 310,000);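 active = fluorescence ratio B-score at or below minus 3 SD of library scores, with starting-brightness B-score within 2 SD, cut at about -4.2 in these data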;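 also: channel flux triggered by added potassium and thallium sulfate stimulus; B-score of peak minus minimum fluorescence over baseline after thallium stimulus; more negative B-score means stronger Kir2.1 block with less thallium influx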
TMEM16A inh = blocks the mouse calcium-activated chloride channel TMEM16A. Q8BHY3. actives 1.2% (n = 310,000). HEK293 TMEM16A/YFP iodide influx fluorescence, ionomycin. normalized B-score (activity score, 25-100; higher = stronger inhibition) at 10 µM;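 active = ratio plate-corrected score three or more library SD toward inhibition, starting fluorescence score within five deviations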;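 also: score derived from kinetic fluorescence span divided by baseline fluorescence per well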
Target sequence (Q8BHY3 whole entry, looked up): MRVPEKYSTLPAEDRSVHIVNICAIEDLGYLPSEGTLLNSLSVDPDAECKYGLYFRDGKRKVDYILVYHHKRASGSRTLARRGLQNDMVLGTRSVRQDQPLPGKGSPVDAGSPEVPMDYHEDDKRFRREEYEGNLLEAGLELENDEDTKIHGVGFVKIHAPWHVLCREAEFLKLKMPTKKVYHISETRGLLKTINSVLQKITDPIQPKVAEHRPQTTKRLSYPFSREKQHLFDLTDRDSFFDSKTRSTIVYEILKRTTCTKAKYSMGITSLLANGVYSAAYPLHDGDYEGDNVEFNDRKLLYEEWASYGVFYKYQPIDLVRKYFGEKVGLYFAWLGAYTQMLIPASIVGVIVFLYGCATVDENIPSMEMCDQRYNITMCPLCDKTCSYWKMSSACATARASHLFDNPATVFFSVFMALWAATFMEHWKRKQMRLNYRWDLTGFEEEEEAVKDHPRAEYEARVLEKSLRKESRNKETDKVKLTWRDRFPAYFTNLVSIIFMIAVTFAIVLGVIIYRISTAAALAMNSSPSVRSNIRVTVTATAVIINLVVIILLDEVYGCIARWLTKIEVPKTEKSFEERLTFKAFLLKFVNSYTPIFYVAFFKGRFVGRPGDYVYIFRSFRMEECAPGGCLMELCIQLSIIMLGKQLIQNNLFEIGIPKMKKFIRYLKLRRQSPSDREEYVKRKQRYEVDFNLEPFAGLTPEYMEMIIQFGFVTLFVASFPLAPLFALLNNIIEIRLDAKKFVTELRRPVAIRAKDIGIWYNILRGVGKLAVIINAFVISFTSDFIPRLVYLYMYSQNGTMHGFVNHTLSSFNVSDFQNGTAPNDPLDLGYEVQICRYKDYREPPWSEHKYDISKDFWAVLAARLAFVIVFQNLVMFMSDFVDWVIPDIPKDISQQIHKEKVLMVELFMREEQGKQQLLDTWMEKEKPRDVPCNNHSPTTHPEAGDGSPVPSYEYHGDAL
TMEM16A act = activates or potentiates the mouse TMEM16A chloride channel; Q8BHY3; HEK293 TMEM16A/YFP-H148Q/I152L, iodide quench fluorescence; active compounds read low; B-score at 10 µM; actives 0.3% (n = 340,000); AID 623877;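 active = fluorescence-ratio B-score plate-corrected deviation score at least 3 library SD below zero, with starting fluorescence score within 5 deviations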;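 also: channel opened by trigger with iodide after compound preincubation; score built on the fluorescence ratio of max minus min over baseline; more negative score means more quench and so TMEM16A activation or potentiation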
CHT block = inhibitors of human choline transporter CHT; Q9GZV3; CHT-expressing cells, membrane potential dye, choline response; active compounds read low; B-score at 10 µM; actives 0.86% (n = 310,000); AID 488975;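 active = B-score over 3 SD under the library average, and starting fluorescence ratio not unusually high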;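 also: choline stimulus applied at its EC90 after an EC20 pre-addition; B-score computed on integrated fluorescence ratio after choline addition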
CHT activ conf = human CHT activation, confirmatory screen; shares compounds with CHT allo act; CHT-expressing cells, membrane potential dye fluorescence (FDSS); % of choline EC20–EC90 response window; HEK293 expressing CHT LV-AA mutant; choline added at its EC20; activation, % at 10 µM; actives 91% (n = 2,500); AID 504833;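 active = primary screen active, with duplicate mean activation above negative control mean plus 3 SD, cut at about 11% in these data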
HEK293 MP dye = counter-screen for CHT activators: effect in parental HEK293 cells | shares compounds with CHT allo act | membrane potential dye fluorescence (FDSS); measured after EC20 choline addition | ratio readout change at 10 µM, hits read low | actives 62% (n = 2,500) | AID 623908;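 active = duplicate-averaged ratio beyond 3 SD from buffer wells, up or down, though filed actives are nearly all decreases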
A number is an active result; . = inactive; / = not tested or not shown; + = active, no number.

SMILES	CHT allo act	Rce1 inhib	Kir21 block	TMEM16A inh	TMEM16A act	CHT block	CHT activ conf	HEK293 MP dye
CCOC(=O)C1CCN(CC(C)(C)NS(=O)(=O)c2ccccc2)CC1	.	.	.	.	.	.	/	/
Cc1ccc(S(=O)(=O)NCCC(=O)NCCc2ccc(S(N)(=O)=O)cc2)cc1C	/	/	/	/	.	/	/	/
O=C1c2cnc3ncnn3c2CC2c3ccccc3CCN12 (configuration not stated)	.	.	.	.	.	.	21	-27
CCCOc1ccccc1C1CC(=O)NC(C)=C1C(=O)OCC(C)C (configuration not stated)	.	.	.	.	.	.	/	/
Cc1ccc(CN2[C@@H](CC3CCCCC3)COCCS2(=O)=O)cc1	.	.	.	.	.	.	/	/
CC(C)[C@H](NC(=O)c1ccccc1Cl)C(=O)Nc1ccc(S(=O)(=O)Nc2nccs2)cc1	/	/	/	/	.	/	/	/
CCN1CCN(c2cc(C)c3cc(NC(=O)c4ccncc4)ccc3n2)CC1	.	.	.	.	.	.	43	-26
CCOCCCNC(=S)Nc1ccc2nc(N3CCCC3)cc(C)c2c1	.	.	.	.	.	.	32	-52
Cc1nnc(C)n1/N=C/c1cc(Br)ccc1O	.	.	.	.	.	.	/	/
CC(NC(=O)c1ccc2c(c1)OCCO2)c1ccc(S(N)(=O)=O)cc1 (configuration not stated)	.	.	.	.	.	.	/	/
COc1ccc(C(=O)c2c(N)sc3c2CCN(C)C3)cc1	8.3	.	.	.	.	.	41	-53
COc1ccccc1-c1cc(C(=O)N2CCN(S(=O)(=O)c3ccc(C)cc3)CC2)[nH]n1	.	.	.	.	.	.	/	/
Cn1c(C(=O)NCCN2CCCCCC2)cc2c(=O)n(C)c3ccccc3c21	.	.	.	.	.	.	25	-27
Cc1cc(C)n2nc(-c3ccsc3-n3c(C)ccc3C)cc2n1	.	.	.	.	.	.	/	/
S=C(NCc1ccccc1)NCc1cccc(Cl)c1	.	.	.	.	.	.	/	/
C=CCc1c(OC)ccc2c1c(S(=O)(=O)c1ccc(C)cc1)cn2COC	.	.	.	.	.	.	/	/
CCCn1c(NCc2ccc3c(c2)OCO3)nc2ccccc21	.	.	.	.	.	.	20	-24
NC(=O)c1ccc(NS(=O)(=O)c2ccccc2F)cc1	.	.	.	.	.	.	/	/
CCOC(=O)c1cnc2c(cnn2C)c1NCCCn1ccnc1	7.2	.	.	.	.	.	44	-81
CN(C)CCCCOc1ccccc1-c1ccccc1	.	.	.	.	.	.	/	/
Cc1ccc2c(O)c(C)c(=O)[nH]c2n1	.	.	.	.	.	.	/	/
Cc1cc(NCCCO)n2nc(-c3cccs3)cc2n1	8.1	.	.	.	.	.	62	-56
CCC(=O)N(CCC(c1ccc(C)cc1)c1ccco1)Cc1ccco1 (configuration not stated)	8.7	.	.	.	.	.	40	.
CCC(C)c1ccccc1N1CC(C(=O)Nc2ccccc2N2CCCC2)CC1=O (configuration not stated)	.	.	.	.	.	.	29	.
CCN(C(=O)COc1ccc2ccc(=O)oc2c1)C1CCCCC1	/	/	/	/	.	/	/	/
SMILES	CHT allo act	Rce1 inhib	Kir21 block	TMEM16A inh	TMEM16A act	CHT block	CHT activ conf	HEK293 MP dye
CC(C)N1CCN(S(=O)(=O)c2ccccc2)c2ccccc21	/	/	/	/	.	/	/	/
COc1ccc(CN(C(=O)c2ccco2)c2ccc(C)c(C)c2)cc1	.	.	.	.	.	.	/	/
Cc1ccc(N(C)C(=O)C2CCCN2S(=O)(=O)c2ccc3c(c2)n(C)c(=O)c(=O)n3C)cc1 (configuration not stated)	6.5	.	.	.	.	.	24	-44
Cc1cc(C)n(-c2ccc(S(=O)(=O)N3CCOCC3)cc2[N+](=O)[O-])n1	.	.	.	.	.	.	/	/
Cc1nc2ccccn2c1C(=O)NNC(=O)Nc1cccc(C(F)(F)F)c1	.	.	.	.	.	.	/	/
COc1ccc(Br)cc1CN(C)CC(=O)Nc1c(Cl)cccc1Cl	.	.	.	.	.	.	.	.
COc1ccc(C2(NC(C)=O)CCN(Cc3cccnc3)CC2)cc1	.	.	.	.	.	.	/	/
CC1CCCCN1c1ncnc2ccccc12 (configuration not stated)	.	.	.	.	.	.	/	/
COC(=O)C1=C(C)N(Cc2ccccc2)C(=NCc2ccc(OC)cc2)N[C@H]1c1cccc(F)c1	.	.	-9.6	.	.	.	20	.
O=C1[C@H]2[C@@H](c3ccc(F)cc3)N3C(=O)N(c4ccc(Br)cc4)C(=O)[C@@]3(Cc3ccccc3)[C@H]2C(=O)N1C1CCCCC1	.	.	.	.	.	.	/	/
CCCCC[C@H](O)/C=C/[C@@H]1[C@@H](C/C=C\CCCC(=O)OC)[C@@H](O)C[C@H]1O	.	.	.	.	.	.	/	/
Cc1ccccc1OCC(O)Cn1c2ccccc2c2ccccc21 (configuration not stated)	.	.	.	.	.	.	/	/
CC(=O)N1CCN(c2ccnc3cc(Cl)ccc23)CC1	8.6	.	.	.	.	.	65	-67
Cc1ccc(S(=O)(=O)/C(C#N)=C/c2c(N3CCN(C)CC3)nc3c(C)cccn3c2=O)cc1	7.4	.	.	.	.	.	50	-46
COc1cccc(C(=O)Nc2cc([N+](=O)[O-])ccc2N2CCN(C)CC2)c1	9.7	.	.	.	.	.	49	-82
CN1CCN(c2nc3c(c(=O)n(C)c(=O)n3C)n2CCSc2nnnn2-c2ccccc2)CC1	7.2	.	.	.	.	.	52	-71
CN1CC[n+]2cnc3ccccc3c21	12	/	.	.	.	.	79	-72
Cc1cc(CN(C)C(=O)CC2C(=O)NCCN2Cc2ccc(-c3ccccc3)cc2)on1 (configuration not stated)	.	.	.	.	.	.	/	/
C[C@@H](C(=O)Nc1ccc2ccccc2c1)[C@H]1C[C@]1(C)[C@H](NC(=O)OCc1ccccc1)c1ccccc1	.	.	.	.	.	.	/	/
CC(C)C(=O)N1CCN(c2ccccc2NC(=O)c2ccc(C#N)cc2F)CC1	7.7	.	.	.	.	.	54	.
CC(=O)OCCCn1c(C)[n+](C)c2cc(Cl)c(Cl)cc21	9.7	.	.	.	.	.	67	-62

Screens: PubChem BioAssay, several laboratories
